± gives the standard deviation.
T1: HaloTag-ATRX ADD domain (163-292)
T1 chain: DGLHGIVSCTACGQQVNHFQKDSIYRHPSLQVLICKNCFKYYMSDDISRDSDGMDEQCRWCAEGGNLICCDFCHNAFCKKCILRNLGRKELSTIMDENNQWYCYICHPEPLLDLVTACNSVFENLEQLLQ


Experiments:
Assay in all cases: peptide microarray binding signal (635 nm), min-max normalized on array (fraction of array maximum); higher = stronger binding
Details in all cases: peptide region: Unmod H2B variant
[1] = target: T1, HaloTag-ATRX ADD domain (163-292)
Outline: (§1)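 An Axon GenePix 4000B scanned the arrays at 635 nm for signal and at 532 nm to catch misprints. Those arrays held histone 13-mer peptide–cellulose conjugates printed in triplicate on nitrocellulose with a Cy3 tracer, blocked overnight at 4°C and probed for 1 h at 4°C with biotin-labelled HaloTag reader fusions (10 nM to 1 μM) plus streptavidin-Alexa Fluor 647 or with rabbit histone antibodies (1:10,000 to 1:2,000) plus anti-rabbit Alexa 647. Each binding signal is a triplicate-spot mean intensity, scaled min-max within its library.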

[2] = target: HaloTag-ING2 PHD (mouse Ing2 200-280)
Outline: as §1

[3] = target: anti-H3K4me3 antibody ab8580
Outline: as §1

[4] = target: anti-H3K9me3 antibody ab8898
Outline: as §1

[5] = binder concentration: 1:2,000 dilution
[6] = binder concentration: 1:10,000 dilution

Binder	peptide microarray binding signal ([1]; binder concentration: 50 nM)	peptide microarray binding signal ([1]; binder concentration: 500 nM)	peptide microarray binding signal ([2]; binder concentration: 10 nM)	peptide microarray binding signal ([2]; binder concentration: 100 nM)	peptide microarray binding signal [3, 5]	peptide microarray binding signal [3, 6]	peptide microarray binding signal [4, 5]	peptide microarray binding signal [4, 6]
PEPSKSAPAPKKG [Unmod H2B variant P E P S K S A P A P K K G]	0.00618 ± 0.00016	0.0115 ± 0.0012	0.00406 ± 0.00015	0.0137 ± 0.0011	0.000963 ± 6.3e-05	0.00126 ± 9.4e-05	0.000453 ± 7.5e-06	0.000923 ± 9.6e-06
PEPAKSAPAPKKG [Unmod H2B variant P E P A K S A P A P K K G]	0.00404 ± 8.4e-05	0.00971 ± 0.00016	0.00346 ± 6.5e-05	0.00369 ± 5.6e-05	0.000359 ± 3.7e-06	0.00097 ± 2e-05	0.000408	0.000346 ± 3.8e-06
PEPTKSAPAPKKG [Unmod H2B variant P E P T K S A P A P K K G]	0.006019 ± 5.5e-05	0.0126 ± 0.00066	0.0173 ± 0.011	0.0103 ± 0.0017	0.001 ± 0.0001	0.00205 ± 0.00015	0.000649 ± 1.2e-05	0.00115 ± 2e-05
PDPAKSAPAPKKG [Unmod H2B variant P D P A K S A P A P K K G]	0.0068 ± 0.00035	0.00538 ± 0.00012	0.00358 ± 0.00019	0.004039 ± 3.4e-05	0.000868 ± 7.8e-05	0.00097 ± 9.9e-06	0.000453	0.00075 ± 7.9e-06
PEPVKSAPVPKKG [Unmod H2B variant P E P V K S A P V P K K G]	0.007868 ± 4.2e-05	0.0166 ± 0.00043	0.00889 ± 0.00055	0.0274 ± 0.0037	0.00279 ± 0.00019	0.00251 ± 0.00026	0.000997 ± 6.3e-05	0.00144 ± 5.1e-05
PELAKSAPAPKKG [Unmod H2B variant P E L A K S A P A P K K G]	0.00618 ± 0.00062	0.0121 ± 0.001	0.0037 ± 8.6e-05	0.0085 ± 0.0029	0.0013 ± 0.00034	0.0028 ± 0.00029	0.000951 ± 7.1e-05	0.00133 ± 8.2e-05
PKKGSKKAVTKAQ [Unmod H2B variant P K K G S K K A V T K A Q]	0.00561 ± 0.00027	0.008048 ± 4.3e-05	0.00275 ± 0.00016	0.00354 ± 0.00011	0.000378 ± 7.7e-06	0.000628 ± 6.7e-06	0.000196 ± 2.1e-06	0.000577 ± 6.2e-06
ISKKGFKKAVVKT [Unmod H2B variant I S K K G F K K A V V K T]	0.00683 ± 0.00024	0.0118 ± 0.00025	0.00227 ± 7.3e-05	0.00602 ± 0.00021	0.00051 ± 8.6e-06	0.000685 ± 7.2e-06	0.000257 ± 2.7e-06	0.000461
APKKGSKKAVTKA [Unmod H2B variant A P K K G S K K A V T K A]	0.00705 ± 0.00011	0.00729 ± 0.00014	0.00185 ± 1.9e-05	0.00446 ± 0.00013	0.000529 ± 1.4e-05	0.000571 ± 1.1e-05	0.000211 ± 2.2e-06	0.000461
VPKKGSKKAINKA [Unmod H2B variant V P K K G S K K A I N K A]	0.00639 ± 0.00069	0.0081 ± 0.00015	0.00263 ± 3.9e-05	0.0056 ± 0.00078	0.000529 ± 4.2e-05	0.000856 ± 8.9e-06	0.000196 ± 2.1e-06	0.000461 ± 8.7e-06
APKKGSKKAITKA [Unmod H2B variant A P K K G S K K A I T K A]	0.00592 ± 0.00021	0.00971 ± 0.00064	0.00239 ± 4.7e-05	0.00248 ± 6.3e-05	0.000264 ± 2.8e-06	0.00114 ± 3e-05	0.000302 ± 3.1e-06	0.000634 ± 1.2e-05
KAQKKDGKKRKRS [Unmod H2B variant K A Q K K D G K K R K R S]	0.0176 ± 0.012	0.00876 ± 0.00031	0.00275	0.00461 ± 0.00031	0.000415 ± 4.2e-06	0.00103 ± 2.1e-05	0.000227	0.000692 ± 7.3e-06
KTQKKEGKKRKRT [Unmod H2B variant K T Q K K E G K K R K R T]	0.0089 ± 0.00018	0.0148 ± 0.0025	0.003163 ± 1.7e-05	0.00857 ± 0.0013	0.00068 ± 1.9e-05	0.0012 ± 1.2e-05	0.000287 ± 5.9e-06	0.000865 ± 9e-06
DGKKRKRSRKESY [Unmod H2B variant D G K K R K R S R K E S Y]	0.00834 ± 0.00013	0.00714 ± 0.00021	0.00221 ± 3.8e-05	0.00454 ± 0.00011	0.000623 ± 2e-05	0.000628 ± 6.7e-06	0.000151 ± 1.6e-06	0.000461
EGKKRKRTRKESY [Unmod H2B variant E G K K R K R T R K E S Y]	0.00661 ± 0.00023	0.0101 ± 0.00031	0.00251 ± 0.00012	0.00326 ± 0.0001	0.000378 ± 3.9e-06	0.000913 ± 1.6e-05	0.000302 ± 1.5e-05	0.000404 ± 4.4e-06
KRSRKESYSIYVY [Unmod H2B variant K R S R K E S Y S I Y V Y]	0.00561 ± 0.00019	0.0029 ± 0.00042	0.00179 ± 4.2e-05	0.000496 ± 9.7e-06	0.00051 ± 7.5e-05	0.000685 ± 1.5e-05	0.000227 ± 4.1e-06	0.000634 ± 1.2e-05
KRTRKESYSIYIY [Unmod H2B variant K R T R K E S Y S I Y I Y]	0.015 ± 0.0008	0.0228 ± 0.0011	0.00716 ± 0.00018	0.0159 ± 0.0033	0.000529 ± 1.4e-05	0.0016 ± 5.3e-05	0.000468 ± 1.2e-05	0.0011 ± 1.1e-05
KVLKQVHPDTGIS [Unmod H2B variant K V L K Q V H P D T G I S]	0.00552 ± 0.00019	0.00971 ± 0.0005	0.00531 ± 0.00011	0.0101 ± 0.00011	0.000755 ± 1.8e-05	0.001655 ± 1.6e-05	0.000483 ± 2.8e-05	0.00346 ± 0.0011
VHPDTGISSKAMG [Unmod H2B variant V H P D T G I S S K A M G]	0.009373 ± 4.6e-05	0.0173 ± 0.0018	0.0154 ± 0.0017	0.0346 ± 0.0034	0.00563 ± 0.0004	0.00964 ± 0.0005	0.00272 ± 6.5e-05	0.00283 ± 4.9e-05
GISSKAMGIMNSF [Unmod H2B variant G I S S K A M G I M N S F]	0.00856 ± 0.00082	0.0227	0.00913 ± 0.00027	0.0416 ± 0.0056	0.00215 ± 0.00023	0.00348 ± 0.00045	0.000695 ± 1.2e-05	0.0011 ± 1.1e-05

— the supplement of paper PMC4022240
